Screening data as filed in PubChem BioAssay.
iPSC survival up: enhancers of human iPSC single-cell survival; AID 602274; hiPSC single-cell survival, ATPlite luminescence; 100% = ROCK inhibitor wells, 0% = DMSO; 0.044% of 360,000 active; survival enhancement, % at 20 µM; in the data active = survival enhancement above about 18%;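 note: cells exposed to compounds for 16 hours before the ATP read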
MIN6 prolif: induces beta-cell replication in MIN6 cells; MIN6 cells proliferation, ATPlite luminescence, 48 h; cells starved in 0.2% serum; 100% = growth in 10% serum; proliferation, % at 10 µM; 0.29% of 330,000 active;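 active = compounds whose signal lies at least 3.5 SD above the mean of all wells on their plate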
TAG inh: triacylglycerol accumulation inhibition; H9c2 cells, Nile Red lipid (TAG) fluorescence; cells loaded with 200 µM oleic acid; inhibition, % at 12.5 µM; 0.66% of 230,000 active; AID 651582;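 active = pattern-corrected inhibition of lipid staining of at least 50% with the nuclear-stain viability signal not falling by more than 50%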
TAG conf: triacylglycerol accumulation inhibition, confirmation; shares compounds with TAG inh; H9c2 lipid accumulation, Nile Red fluorescence; cells loaded with 200 µM oleic acid; AID 651629; inhibition, % at 12.5 µM; 71% of 990 active;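 active = mean inhibition across replicates of 40% or more; inactive = mean inhibition below 40%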
Numbers stand for hits; i = inactive; nt = no result shown. Most compounds without a hit are left out; they make up all but 0.71% or so of the library.

SMILES	iPSC survival up	MIN6 prolif	TAG inh	TAG conf
COC(=O)CC1OCC=C2CN3CCC45C6=CC(=O)C(=O)C([N+](=O)[O-])=C6NC4C1C2CC35 (stereo unspecified)	i	nt	i	nt
C=CCn1c(N)c(C(=O)OC(C)(C)C)c2nc3ccccc3nc21	i	i	i	nt
COc1cccc(CNC(=O)[C@@H]2CCCN2C(=O)[C@H]2CCCCN2S(=O)(=O)c2ccc(OC)c(C)c2)c1	i	nt	nt	nt
CN(C)CCCN1c2ccccc2Sc2ccc3ccccc3c21	i	nt	50.5	59.8
CCOC(=O)C1CCCCN1C(=O)c1cc2ccc(OC)cc2c2cc(OC)c(OC)cc12 (stereo unspecified)	i	nt	54	i
Cc1ccc(C(=O)Sc2cccccc2=O)cc1	i	i	nt	nt
Cc1c(C(=O)NCc2ccco2)sc(=O)n1Cc1ccc(S(C)(=O)=O)cc1	i	nt	i	nt
CCCCSc1nc2ccc(Nc3nc(N4CCOCC4)nc(N4CCOCC4)n3)cc2s1	i	i	79.9	96.6
O=C(NCCCCCCCN1CCCCCCC1)C(C1CCCCC1)C1CCCCC1	i	nt	69.9	50.6
CC(C)C[C@@H](CNC(=O)OC(C)(C)C)NC(=O)c1nc[nH]c1C(=O)N[C@@H](CC(C)C)C(=O)CNC[C@H](CC(C)C)NC(=O)c1nc[nH]c1C(=O)N[C@@H](Cc1c[nH]c2ccccc12)C(=O)OC(C)(C)C	i	i	60.1	52.5
Cc1cccc(C)c1OCC(=O)N1CC2(C)CC1CC(C)(C)C2 (stereo unspecified)	i	i	i	nt
N=c1c(C(=O)NCc2ccc(F)cc2)cc2c(=O)n3ccccc3nc2n1CC1CCCO1 (stereo unspecified)	i	i	50.9	i
CCOC(=O)c1[nH]c(C)c(C(=O)OCC(=O)NCc2ccc(OC)c(OC)c2)c1C	i	i	i	nt
COc1cc(CNc2nccn3ccnc23)cc(OC)c1	i	nt	i	nt
C=CCN1C(=O)/C(=C2/Sc3ccccc3N2CC)SC1=S	i	i	i	nt
Cc1cc(-n2c(C)cc(C(=O)CSc3nc4ccccc4c(=O)n3Cc3ccco3)c2C)no1	i	i	55	i
CCOC(=O)c1c(S(=O)(=O)NCC(=O)Nc2ccccc2)c(C)n(C)c1C	i	i	nt	nt
CCOC(=O)N1CCC(N2Cc3cccc(C(=O)Nc4ccc(CC)cc4)c3C2=O)CC1	i	i	70	i
COc1ccccc1-c1cc(C(F)(F)F)nc(S(=O)(=O)CCCC(=O)NC(C)C)n1	i	i	65.8	89.9
CCOC(=O)c1[nH]c(C)c(C(=O)Nc2ccccc2C)c1C	i	i	54	59
COc1ccc(CC(N)c2csc(Nc3nccc(C(F)(F)F)n3)n2)cc1 (stereo unspecified)	i	nt	i	nt
NC(=O)c1ccc(N=Nc2c(-c3ccccc3)[nH]n(-c3ccccc3)c2=O)cc1	nt	i	nt	nt
CC(C)n1[nH]c2ccccc2c1=O	i	nt	nt	nt
CC(=O)Nc1cccc(C(=O)Nc2cc(C(F)(F)F)ccc2-n2cncn2)c1	i	nt	i	nt
COc1cccc(-c2cc(=O)c3cc(NC(C)=O)ccc3[nH]2)c1	i	i	63	i
SMILES	iPSC survival up	MIN6 prolif	TAG inh	TAG conf
CN(C)CCCN(C(=O)c1ccc(S(=O)(=O)N2CCc3ccccc32)cc1)c1nc2ccc(Cl)cc2s1	i	i	i	nt
COC(=O)[C@@H](NCc1ccc(B(O)O)cc1)C(C)C	i	nt	i	nt
CN(C)CCN(C(=O)c1cc(Cl)sc1Cl)c1nc2ccc(F)cc2s1	i	i	nt	nt
CC(=O)N1CCN(c2cc(-c3ccccc3)nc3cc(-c4cccc(Cl)c4)nn23)CC1	i	nt	i	nt
O=C1NC[C@@H](CCCCN2C[C@H](Cc3ccc(O)cc3)N(Cc3ccccc3)C(=O)C2=O)N(Cc2ccccc2)C1=O	i	nt	nt	nt
Cc1ccc(S(=O)(=O)N(C)C[C@@H]2OCc3cnnn3CCCC(=O)N([C@@H](C)CO)C[C@H]2C)cc1	i	nt	i	nt
CCC(C)NCCOCCOc1ccc(Cl)c2ccccc12 (stereo unspecified)	i	i	53.2	45.4
COc1cc(C2=NOC(C(=O)NCc3cccs3)C2)cc(OC)c1OC (stereo unspecified)	i	i	52	63
CN(C)c1nc(C#N)nc(N2CCOCC2)n1	i	i	i	nt
COc1ccccc1-c1cc(C(F)(F)F)nc(S(=O)(=O)CCCC(=O)Nc2cc(C)on2)n1	i	i	i	nt
COc1ccc(S(=O)(=O)N2N=C(C)Oc3ccccc3C2=O)cc1	i	i	63	54
COc1ccc(Cc2n[nH]c(=S)o2)cc1	i	i	55.5	i
CCCNC(=O)C1(C)CCCN(Cc2ccc(C(=O)OCC)o2)C1 (stereo unspecified)	i	nt	i	nt
C[C@@H]1O[C@H](CCc2cccc(Cl)c2)CC2=C1C(=O)OC(C)(C)O2	i	nt	nt	nt
O=S(=O)(c1ccc(Cl)c2ccccc12)N1CCCC1	i	i	i	nt
Cc1cc(=O)oc(C)c1C(=O)Nc1cccc(F)c1	i	i	50.6	i
Cc1ccc(F)c(Oc2cc(NN3CCCCC3)c([N+](=O)[O-])cc2[N+](=O)[O-])c1	i	i	50.5	i
O=C(CSc1ccc(-c2cccc([N+](=O)[O-])c2)nn1)N1CCCCCC1	i	i	i	nt
CCOC(=O)C1CCN(C(=O)C2(NC(=O)Nc3ccccc3C)CCCCC2)CC1	i	i	nt	nt
CC(C)(C)OC(=O)[C@H](Cc1ccccc1)NC(=O)c1ncn2c1c(=O)[nH]c1ccc(Br)cc12	i	nt	65	77
COC(CNC(=O)CCc1c(C)nc2c(c(C)nn2-c2ccc(C)cc2)c1C)OC	i	i	nt	nt
O=C(NCc1ccc(F)cc1)c1cc(C2CCCCN2C(=O)CCc2ccccc2)on1 (stereo unspecified)	i	nt	i	nt
COc1cccc2sc(Nc3nc(-c4cc5ccccc5oc4=O)cs3)nc12	i	nt	57.7	86.8
COc1cccc(-c2cnc3c(NC(C)=O)cc(-c4ccsc4)cn23)c1	i	nt	i	nt
CCN(C(=O)CN1CCCCC1)c1c(N)n(Cc2ccccc2)c(=O)[nH]c1=O	i	i	i	nt
SMILES	iPSC survival up	MIN6 prolif	TAG inh	TAG conf
CC1(C)Cc2c(C#N)c(SCC(=O)c3ccccc3)nc(N3CCOCC3)c2CS1	20	i	51	59
Cc1cc(NC(=O)CCC(=O)N(Cc2ccco2)C(C)(C)C(=O)NC2CCCCC2)no1	i	i	i	nt
CCc1nc2c(OCC3COc4ccccc4O3)cccn2c1N(C)C(=O)c1ccccc1F (stereo unspecified)	i	nt	i	nt
CC(C)N(C#N)c1nc(N2CCOCC2)nc(N2CCOCC2)n1	i	i	51	i
COc1ccccc1C(=O)COC(=O)c1cc([N+](=O)[O-])ccc1N1CCOCC1	i	i	i	nt
CSC1=NC(C(Cl)(Cl)Cl)N=C(c2ccc(C)cc2)N1 (stereo unspecified)	i	i	56	50
COc1ccc(CCCc2n[nH]c(=S)o2)cc1	i	i	i	nt
Cc1cc(=O)oc(C)c1C(=O)Nc1ccc(F)cc1	i	i	i	nt
